# Measured values taken from PubChem BioAssay (NCATS).
# Records with an inconclusive call do not appear. Active and inactive are the calls of the source. Unless noted, calls follow the shape of the full dose curve.
# Legend:
# [1] = Confirmatory qHTS to identify inhibitors of SARS-CoV-2 cell entry (AID 1645844); also: nearly all actives have a fitted effect of over 45% in size; also: potency is read from the fitted curve at half-maximal effect
# In short: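 HEK293-ACE2, overnight seeding; cpd 1 h, 37C/5% CO2; + SARS-CoV-2-S MLV PP (Wuhan-Hu-1, ΔC19); 48 h; Bright-Glo luminescence. Data normalised to S PP and bald PP wells.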
# [2] = Cytotoxicity counterscreen for inhibitors of SARS-CoV-2 cell entry (AID 1645845); settings: outcome: dose series up to 57.1 µM unless noted; also: nearly all actives have a fitted effect of over 50% in size; also: potency is read from the fitted curve at half-maximal effect
# In short: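 Counterscreen run in the same HEK293-ACE2 line as the pseudotyped-particle entry assay, without particles. Viability after 48 h at 37 C was read as ATP luminescence, scaled between cell-containing and cell-free wells.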
# [3] = VSVG counterscreen qHTS to identify inhibitors of SARS-CoV-2 cell entry (AID 1645847); also: nearly all actives have a fitted effect of over 65% in size; also: potency is read from the fitted curve at half-maximal effect; as to activity change, negative = inhibition: % is scaled to controls: 0 for no effect and ±100 for the full control effect
# In short: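 Counterscreen using VSV-G (not spike) pseudotyped MLV particles on ACE2-expressing Expi293F cells after 1 h compound preincubation; infection ran 48 h at 37 °C. Data normalized to VSV-G PP and bald-PP wells.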
# [4] = Primary qHTS to identify inhibitors of SARS-CoV-2 cell entry (AID 1645846); settings: SARS-CoV-2 pseudovirus cell entry assay, luminescence; activity change, negative = inhibition: at 57.1 µM (top of the series) unless noted; also: nearly all actives have a fitted effect of over 45% in size; also: potency is read from the fitted curve at half-maximal effect
# In short: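 Data are normalized to wells receiving SARS-CoV-2-S pseudoparticles and those given bald particles. Entry signal was luciferase luminescence in stable hACE2 Expi293F cells, 48 hr post-infection, after 1 hr compound pretreatment.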
# [5] = Primary qHTS for inhibitors of nuclear receptor binding SET domain protein 2 (NSD2) in an isogenic RCH-ACV NSD2 p.E1099K mutant (9B) (AID 1645876; active = well fitted inhibition curve with a large enough effect; also: % is scaled to controls: 0 for no effect and ±100 for the full control effect; nearly all actives have a fitted effect of over 70% in size)
# [6] = biological target: Glutathione peroxidase 1 (Homo sapiens) (UniProt P07203); assay: Primary qHTS Assay for Inhibitors of Recombinant Selenoprotein Glutathione Peroxidase 1 (GPX1) (AID 1845191; active = well fitted inhibition curve with a large enough effect; also: nearly all actives have a fitted effect of over 65% in size)
# Chain of Glutathione peroxidase 1 (Homo sapiens) (P07203 whole entry, looked up): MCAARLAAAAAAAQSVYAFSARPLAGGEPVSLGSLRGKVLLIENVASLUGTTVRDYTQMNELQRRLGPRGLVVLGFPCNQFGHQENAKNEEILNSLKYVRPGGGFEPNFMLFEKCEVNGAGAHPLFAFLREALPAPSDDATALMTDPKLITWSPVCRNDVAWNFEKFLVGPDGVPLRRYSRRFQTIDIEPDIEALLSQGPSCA
# In short: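 GR-coupled readout: NADPH consumption tracked by fluorescence, ex 340/em 450 nm, at t=0 and after 15 min at RT. Final mix 10 nM GPX1, 1 mM GSH, 0.5 mM CHP, 0.5 mM NADPH, 100 nM GR, 0.01% BSA, following 30 min enzyme–compound preincubation.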
# [7] = qHTS drug screen for cell cycle checkpoint inhibitors in PARPi-resistant BRCA-mutant ovarian cancer cell lines. (AID 1963452); settings: PEO1/OlaR viability, CellTiter-Glo luminescence, 96 h, stronger effect = lower value
# In short: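 PEO1, PEO4 and PEO1/OlaR ovarian cancer cells, 600 per well, exposed 96 h at 37C to a dilution series. Viability read by CellTiter-Glo luminescence, normalized to DMSO and empty wells; activity summarized as Z-AUC.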
compound,measurement,setting,value
C=CC(=O)N1CCC(Oc2cc3c(Nc4ccc(Cl)c(Cl)c4F)ncnc3cc2OC)CC1,Potency,[1],1360 nM (active)
same,Potency,[2],inactive
same,Potency,[3],961 nM (active)
CC(C)n1c(=O)cc(N[C@@H](C)c2ccccc2)[nH]c1=O,Potency,[1],inactive
same,Potency,[2],inactive
same,"activity change, negative = inhibition",[4],-96.7%
same,Potency,[3],inactive
COc1cc2c3c(n(CCCn4ccnc4)c(=O)c2cc1OC)-c1cc2c(cc1C3=O)OCO2,Potency,[1],48.2 nM (active)
same,Potency,[2],inactive
same,"activity change, negative = inhibition",[4],-94.4%
same,Potency,[3],60.7 nM (active)
O=C(/C=C\n1cnc(-c2cc(C(F)(F)F)cc(C(F)(F)F)c2)n1)NNc1cnccn1,Potency,[1],3040 nM (active)
same,Potency,[2],inactive
same,Potency,[4],2820 nM (active)
same,Potency,[3],1710 nM (active)
COc1cc(OC)c(/C=C/S(=O)(=O)Cc2ccc(OC)c(OP(=O)(O)O)c2)c(OC)c1,Potency,[1],17.5 nM (active)
same,Potency,[2],inactive
same,"activity change, negative = inhibition",[4],-77.7%
same,Potency,[3],39.3 nM (active)
CN1CCC(c2c(O)cc(O)c3c(=O)cc(-c4ccccc4Cl)oc23)C1CO (stereo not given),Potency,[1],3040 nM (active)
same,Potency,[4],2820 nM (active)
same,Potency,[3],2410 nM (active)
CCc1nc(C(N)=O)c(Nc2ccc(N3CCC(N4CCN(C)CC4)CC3)c(OC)c2)nc1NC1CCOCC1,Potency,[1],3410 nM (active)
same,Potency,[2],inactive
same,Potency,[4],10000 nM (active)
C=C1C[C@H]2C=Nc3cc(OCCCOc4cc5c(cc4OC)C(=O)N4CC(=C)C[C@H]4C=N5)c(OC)cc3C(=O)N2C1,Potency,[1],1.5 nM (active)
same,Potency,[2],inactive
same,"activity change, negative = inhibition",[4],-62%
same,Potency,[3],1.4 nM (active)
CCN(CCCOc1ccc2c(Nc3cc(CC(=O)Nc4cccc(F)c4)[nH]n3)ncnc2c1)CCOP(=O)(O)O,Potency,[1],34.1 nM (active)
same,Potency,[2],inactive
same,"activity change, negative = inhibition",[4],-62.3%
same,Potency,[3],76.4 nM (active)
CN(C)CCN1C(=O)c2cccc3cc(NC(N)=O)cc(c23)C1=O,Potency,[1],9610 nM (active)
same,Potency,[4],7080 nM (active)
same,Potency,[3],12100 nM (active)
CC(=O)N1CCN(CCOc2ccc(C3CCN(C4=Nn5c(nnc5C(F)(F)F)CC4)CC3)cc2)CC1,Potency,[1],19200 nM (active)
same,Potency,[2],inactive
same,"activity change, negative = inhibition",[4],-91.8%
same,Potency,[3],19200 nM (active)
C[C@H]1[C@H](O)[C@@H](C)/C=C/C=C/CC/C=C/C=C/C=C/C=C/[C@H](O[C@@H]2O[C@H](C)[C@@H](O)[C@H](N)[C@@H]2O)C[C@@H]2O[C@](O)(C[C@@H](O)[C@H](O)CC[C@@H](O)C[C@@H](O)C[C@@H](O)CC(=O)O[C@H]1C)C[C@H](O)[C@H]2C(=O)O,Potency,[5],inactive
same,Potency,[6],inactive
same,Z-AUC,[7],1.03 (inactive)
same,Z-AUC,[7]; measured here: PEO1 parental Z-AUC,0.678
same,Z-AUC,[7]; measured here: PEO4 Z-AUC,1.2
Nc1ncc(C(=O)NC2CN(C(=O)C3CC3)C2)c2ccc(-c3cccc(F)c3)nc12,Potency,[2],inactive
CO[C@H]1/C=C/O[C@@]2(C)Oc3c(C)c(O)c4c(O)c(c(/C=N/N5CCN(C)CC5)c(O)c4c3C2=O)NC(=O)/C(C)=C\C=C\[C@H](C)[C@H](O)[C@@H](C)[C@@H](O)[C@@H](C)[C@H](OC(C)=O)[C@@H]1C,Potency,[2],inactive
O=C(O)c1ccc(O)c2ncccc12,Potency,[2],inactive
Cc1nnn(C)c1-c1cnc2c3ccc(C(C)(C)O)cc3n([C@H](c3ccccc3)C3CCOCC3)c2c1,Potency,[2],inactive
CS(=O)(=O)c1ccc([C@@H](CC2CCCC2)C(=O)Nc2nccs2)cc1,Potency,[2],inactive
Cc1[nH]cnc1CN1CCN(C(=O)N[C@@H](CC(C)C)C(=O)O)[C@@H](Cc2ccccc2)C1=O,Potency,[2],inactive
CCc1ccc2nc(Nc3cc(Cc4ccccc4)nc(NC4CCC(O)CC4)n3)sc2c1 (stereo not given),Potency,[2],inactive
Nc1n[n+]([O-])c2ccccc2[n+]1[O-],Potency,[2],inactive
Cc1ccc2cc(-c3c(C)ccc(C(=O)c4c(-c5ccccc5)n(C)n(-c5ccccc5)c4=O)c3N)ccc2n1,Potency,[2],inactive
CNS(=O)(=O)Nc1nccc(Cc2c(C)c3ccc(Oc4ncccn4)cc3oc2=O)c1F,Potency,[2],14100 nM (active)
CCC(C)CNCC(=O)N1CCc2sccc2C1c1cccc(C)n1 (stereo not given),Potency,[2],inactive
O=C(O)c1cnn(-c2nc3cc(OC(F)(F)F)c(Cl)cc3[nH]2)c1,Potency,[2],inactive
Cn1cncc1C(N)(c1ccc(Cl)cc1)c1ccc2c(c1)c(-c1cccc(Cl)c1)cc(=O)n2C (stereo not given),Potency,[2],8910 nM (active)
O=c1ncccn1[C@@H]1O[C@H](CO)[C@@H](O)[C@H]1O,Potency,[2],inactive
COc1cc(N2CCN(C)CC2)ccc1Nc1ncc2c(n1)N(C)c1ccccc1C(=O)N2,Potency,[2],inactive
